Results published in PMC4336329 (PLoS ONE, 2015).
Hit rate of the full screen: of about 310,000 compounds, about 14,000 (4.5%) showed an effect of 50% or more. The effect is printed as a negative number. For the sample, strong results were picked, then their nearest neighbours and some compounds at random.

biological target: human ether-à-go-go-related gene (hERG) potassium channel (human, UniProt Q12809); assay: primary screen, population patch clamp on CHO cells stably expressing hERG; higher = less effect of the substance
Sequence (Q12809 whole entry, looked up): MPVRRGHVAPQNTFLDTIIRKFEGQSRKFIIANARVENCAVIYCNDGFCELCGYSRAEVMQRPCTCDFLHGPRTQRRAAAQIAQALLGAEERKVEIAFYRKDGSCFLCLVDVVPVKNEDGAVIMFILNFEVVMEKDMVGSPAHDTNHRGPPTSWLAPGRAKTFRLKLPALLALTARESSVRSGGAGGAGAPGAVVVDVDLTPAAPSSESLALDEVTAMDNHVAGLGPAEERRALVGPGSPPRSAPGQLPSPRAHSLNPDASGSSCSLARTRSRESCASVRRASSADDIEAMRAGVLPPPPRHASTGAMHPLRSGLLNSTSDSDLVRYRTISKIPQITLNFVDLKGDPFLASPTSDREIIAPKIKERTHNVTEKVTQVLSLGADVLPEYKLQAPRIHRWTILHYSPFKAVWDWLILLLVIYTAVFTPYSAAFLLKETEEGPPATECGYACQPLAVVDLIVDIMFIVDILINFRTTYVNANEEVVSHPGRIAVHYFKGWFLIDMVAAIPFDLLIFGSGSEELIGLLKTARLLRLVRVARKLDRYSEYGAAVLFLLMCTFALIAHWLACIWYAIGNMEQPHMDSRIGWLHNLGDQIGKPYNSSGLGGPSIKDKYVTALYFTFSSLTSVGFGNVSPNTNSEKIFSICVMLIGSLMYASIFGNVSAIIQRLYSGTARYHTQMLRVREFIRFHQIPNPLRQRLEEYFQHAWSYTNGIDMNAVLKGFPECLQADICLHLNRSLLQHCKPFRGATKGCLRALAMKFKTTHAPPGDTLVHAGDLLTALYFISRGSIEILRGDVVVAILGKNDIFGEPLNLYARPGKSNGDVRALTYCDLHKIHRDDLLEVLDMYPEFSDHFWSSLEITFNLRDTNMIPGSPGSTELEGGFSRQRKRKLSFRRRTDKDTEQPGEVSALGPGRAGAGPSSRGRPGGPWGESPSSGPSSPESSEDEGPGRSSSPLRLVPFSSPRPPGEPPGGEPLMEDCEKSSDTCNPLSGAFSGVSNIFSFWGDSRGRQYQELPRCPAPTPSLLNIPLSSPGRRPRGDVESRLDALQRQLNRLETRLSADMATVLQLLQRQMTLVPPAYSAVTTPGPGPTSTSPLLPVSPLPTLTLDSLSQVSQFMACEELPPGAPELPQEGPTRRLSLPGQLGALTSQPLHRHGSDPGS
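Note: peak tail current of the secondary pulse compared with the same well before compound.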

Row | Compound | hERG current change (%, negative = inhibition) at 10uM
1 | CSc1ccc(/C=C(\NC(=O)c2ccco2)C(=O)N2CCCCC2)cc1 | -29.6%
2 | COc1cccc(C(=O)Nc2c3c(nn2-c2ccc([N+](=O)[O-])cc2)CS(=O)(=O)C3)c1 | -53.8%
3 | COc1ccc(CCN(C)CCC(=O)Nc2cccc(C)c2)cc1OC.Cl | -65.8%
4 | O=C(CCCC(=O)N(CC(=O)NC1CCCC1)Cc1ccc2c(c1)OCO2)Nc1ccccn1 | -26.5%
5 | COc1ccc(C(=O)Nc2cc([N+](=O)[O-])ccc2N2CCCC2)cc1 | -1.57%
6 | COc1ccc(-n2c(-c3ccc(Br)cc3)c[n+]3c2CCc2ccccc2-3)cc1.[Br-] | -85.2%
7 | COc1ccc(-c2nnc(N3CCOCC3)c3ccccc23)cc1 | -2.78%
8 | Cc1ccc(S(=O)(=O)N/N=C/c2ccc(OCC(=O)Nc3ccccc3Cl)cc2)cc1 | 1.73%
9 | Clc1c2c(nc3ccccc13)CCC2 | 16.4%
10 | CCc1ccc(C(=O)N2CCC(c3nc4ccccc4s3)CC2)cc1 | -71.9%
11 | CCn1ncc(Br)c1C(=O)NC(C)c1ccccc1 (centres unmarked) | 3.91%
12 | O=C(c1ccco1)N1CCN(Cc2nnc(-c3cccc(Cl)c3)o2)CC1 | -45.9%
13 | CCOCCn1c(=O)c2c(nc3n2CC(C)CN3CCc2ccccc2)n(C)c1=O (centres unmarked) | -71.5%
14 | CCCCCCNC(=O)CCNS(=O)(=O)c1ccc(C)cc1 | -12.8%
15 | N#C/C(=C(/O)c1ccc(Cl)cc1)c1nc2ccccc2[nH]1 | 7.3%
16 | COc1ccccc1CNS(=O)(=O)c1c(C(=O)N2CCCCC2)c(C)n(C)c1C | 5.51%
17 | COc1ccc(NC(C)=O)cc1NC(=O)CN1CCN(c2ccccn2)CC1 | 10.3%
18 | CCCN1Cc2cccc(C(=O)Nc3ccc(CC)cc3)c2C1=O | 8.1%
19 | CCOc1ccc(C(C(=O)NC2CCCCC2)N(C(=O)Cc2cccs2)c2ccc(-n3cnnn3)c(OC)c2)cc1 (centres unmarked) | -15.7%
20 | CC(C)NC(=O)c1cc(-c2ccco2)nn1-c1ccc(Cl)cc1 | -27.4%
21 | CCN(Cc1ccncc1)C(=O)c1cc(COc2ccc(C)c(C)c2)on1 | -69.5%
22 | CC(C(=O)c1ccccc1)n1cnc2ccccc2c1=O (centres unmarked) | -2.46%

Row | Compound | hERG current change (%, negative = inhibition) at 10uM
23 | Fc1ccccc1CCNCc1ccccc1 | 5.42%
24 | Cl.O=C(CCCN1CCC(O)(c2cccc(C(F)(F)F)c2)CC1)c1ccc(F)cc1 | -75.6%
25 | COc1ccc(NC(=O)CSc2nnc(-c3ccccc3)n2Cc2ccco2)c(OC)c1 | -26.4%
26 | COc1ccc(Nc2nc(Nc3ccc(OC)cc3)nc(-n3[nH]c(=O)c(C)c3C)n2)cc1 | -10.1%
27 | COc1ccc(NC(=O)C(C)Sc2ccccc2)cc1 (centres unmarked) | 1.14%
28 | O=C(c1ccc(Cn2cc(Br)cn2)cc1)N1CCN(c2ccccc2)CC1 | -57.4%
29 | COc1ccc(CNC(=O)c2oc3ccc(S(=O)(=O)N4CCOCC4)cc3c2C)cc1 | 7.71%
30 | COC(=O)c1cc(S(=O)(=O)NCC2CCN(CCc3ccc(OC)cc3)CC2)c[nH]1 | -67%
31 | COc1ccc(C2(O)CN(c3ccc(C)cc3)C3=[N+]2CCCC3)cc1.[Br-] (centres unmarked) | -37.5%
32 | Cc1ccc(S(=O)(=O)NCCC(=O)Nc2cc(S(=O)(=O)N(C)C)ccc2C)cc1C | -7.95%
33 | CCN1CC(CN(C)Cc2nc(-c3ccco3)oc2C)CC1=O (centres unmarked) | 10.4%
34 | CCN1CCN(CCCNC(=O)c2ccc(CS(=O)c3ccc(Br)cc3)o2)CC1 (centres unmarked) | 24.5%
35 | Cc1ccc(NC(=O)c2cc([N+](=O)[O-])ccc2NCc2cccnc2)cc1 | -82.7%
36 | COc1ccc(NC(=O)CN(C)CC(=O)Nc2ccc(Cl)cc2[N+](=O)[O-])cc1 | -48%
37 | CCn1ccnc1CN1CCN(CCC(C)C)C(CCO)C1 (centres unmarked) | 18.9%
38 | Cl.O=C(c1ccco1)N1CCN(C(c2ccccc2F)c2nnnn2CC2CCCO2)CC1 (centres unmarked) | -17.2%
39 | CCOC(=O)c1c(-c2ccccc2)csc1NC(=O)c1ccc(S(=O)(=O)N2CCOCC2)cc1 | 9.29%
40 | COc1ccc(CN(C)C(=O)Cn2ccc(NC(=O)OCc3ccccc3)nc2=O)cc1OC | -20.4%
41 | Cc1ccc(N(C)S(=O)(=O)c2ccc(-c3ccc(=O)[nH]n3)s2)cc1C | 13.7%
42 | Cc1c(CCN)ccc2c1[nH]c1ccccc12 | 0.0766%
43 | COc1ccc2c(c1)c(=O)oc1c(C)c(OCc3cc(C(=O)O)oc3C)ccc12 | 22.5%
44 | CCCOc1cc(N)ccc1C(=O)OCCN(CC)CC.Cl | -18.9%

Row | Compound | hERG current change (%, negative = inhibition) at 10uM
45 | O=C(COC(=O)c1cc[n+]([O-])cc1)Nc1ccc(Cl)cc1C(F)(F)F | 24.9%
46 | COc1ccc(-c2noc(CCC(=O)NCCc3ccccc3)n2)cc1 | 20.9%
47 | Cc1cc(S(=O)(=O)N2CCOCC2)ccc1OCC(=O)Nc1ccc(F)cc1 | -18.9%
48 | Fc1ccc(Cn2nnnc2C(c2cccs2)N2CCN(C3CCCCC3)CC2)cc1 (centres unmarked) | -66.4%
49 | O=C(NC1CCN(Cc2ccccc2)CC1)c1ccccc1F | -23.7%
50 | CN(Cc1ccccc1)S(=O)(=O)c1ccc(Cl)c(C(=O)NCc2ccncc2)c1 | -55.8%
51 | COc1ccc(N2CCN(c3ccc(NC(=O)C4CCCCC4)cc3C#N)CC2)cc1 | 15.2%
52 | COc1ccccc1NC(=O)C1CCCN(c2ncnc3c2nc2n3CCCCC2)C1 (centres unmarked) | -45.5%
53 | CCOC(=O)N1CCN(c2ncnc3c2[nH]c2ccc(F)cc23)CC1 | -2.67%
54 | COC(=O)CSc1nc(C2CC2)nc2ccccc12 | -11.5%
55 | CC(=O)NNC(=O)CSc1nnc(-c2ccccc2)c(-c2ccccc2)n1 | 19.4%
56 | Cc1ccc(-c2noc(C3CCCN(C(=O)c4ccc(C(C)(C)C)cc4)C3)n2)o1 (centres unmarked) | -19.8%
57 | O=C(Cn1nc(Cc2cccnc2)c2ccccc2c1=O)NCC1CCCO1 (centres unmarked) | 9.7%
58 | N/C(=N\OC(=O)/C=C/c1ccccc1)c1ccc(Br)cc1 | 4.83%
59 | O=C(NC1CN2CCC1CC2)c1cccc(Cl)c1 (centres unmarked) | 3.72%
60 | CC(C)c1cc(-c2cc(-c3ccccc3)on2)nc(NC2CCCC2)n1 | 6.4%
61 | COC(=O)C1C(=O)NC(SC)=C(C#N)C1c1ccccc1 (centres unmarked) | 8.09%
62 | CCOC(=O)C1=NN(c2cccc(Cl)c2)C2=NC(C)=C(C(=O)OC)C(c3cccs3)N12 (centres unmarked) | 6.72%
63 | O=c1cc(CSc2nc3cc(Cl)ccc3o2)nc2sccn12 | 10.4%
64 | C/[N+]([O-])=C\c1coc2ccccc2c1=O | -1.4%
65 | COc1ccc(CNC[C@@H](CCCCN(C)Cc2ccc(OC)cc2)N2C[C@H](c3ccccc3)N(CCc3ccc(Cl)c(Cl)c3)C(=O)C2=O)cc1 | -80.3%
66 | COc1cc2cc(CN(CCc3cccc(C)c3)C(=S)NCCCN(C)C)c(=O)[nH]c2cc1OC | -1.74%

Row | Compound | hERG current change (%, negative = inhibition) at 10uM
67 | O=C1[C@H]2[C@H](C=CC[C@H]2C(=O)N2CCOCC2)CCN1Cc1ccc(Cl)c(Cl)c1 | -3.89%
68 | O=C(C1=C[C@H](c2coc3ccccc3c2=O)C[C@H](OCCCCO)O1)N1CCN(Cc2ccccc2)CC1 | -61.5%
69 | COC(=O)c1cccc(NC(=O)c2cnn(C)c2)c1 | 15.9%
70 | CC(=O)Nc1ccc(S(=O)(=O)N2CCC(C(=O)NC3CCCC3)CC2)cc1 | -0.813%
71 | CN(C)c1ccc(C(=S)N2CCN(c3ccc([N+](=O)[O-])cc3)CC2)cc1 | -18.7%
72 | O=C(c1ccc(CN2CCc3ccccc3C2)cc1)N1CCN(c2ccc(F)cc2)CC1 | -68.6%
73 | COC(=O)CSc1ncnc2c(C)csc12 | 3.11%
74 | COc1cc(CNCCCN2CCOCC2)c(Br)cc1OCC(=O)Nc1ccccc1C | -15.3%
75 | Cc1ccc(C)c(S(=O)(=O)N2CCCC2CNC(=O)C(=O)NCC2CCCO2)c1 (centres unmarked) | -15.5%
76 | CCOc1ccc(CNCCc2ccc(S(N)(=O)=O)cc2)cc1.Cl | -70.1%
77 | O=C(Cn1cc(C(F)(F)F)ccc1=O)NCc1ccc(F)cc1 | 15.6%
78 | CC1CN(C(=O)CSc2nc(-c3ccccc3)cs2)CC(C)O1 (centres unmarked) | 3.57%
79 | COc1ccc2[nH]c(=O)c(CN(CCO)S(=O)(=O)c3c(C)ccc4nsnc34)cc2c1 | -3.86%
80 | C[C@]12CCC3C(CC[C@H]4CC(O)CC[C@]34C)C1CC/C2=N/NC(=O)c1ccncc1 (some centres unmarked) | -10.8%
81 | CCOc1ccc(N2CC(O)(c3cccs3)[N+]3=C2CCCC3)cc1.[Br-] (centres unmarked) | -69.7%
82 | CC(=O)c1c(C)[nH]c(C(=O)Nc2ccc(Cl)cc2)c1C | -9.14%
83 | COc1ccc(S(=O)(=O)N2CCN3CCCC3C2)cc1 (centres unmarked) | 22.7%
84 | CCN1CCN(CCNC(=O)c2ccc(/C=C3/Sc4ccccc4N(Cc4cccc(C)c4)C3=O)cc2)CC1 | -22%
85 | CN(Cc1ccccc1)C(=O)COC(=O)C1CCN(S(=O)(=O)c2ccc(Cl)c(C(F)(F)F)c2)CC1 | -15.8%
86 | Cl.N[C@@H]1C[C@H]1c1ccccc1 | 14%
